Assay results as given in PubChem BioAssay (NCI).
“And” between values parts separate entries of the source, which are not always exact repeats. Identical values can stand only once. This is part of a sample that, as a whole, favours compounds with a hit. Of some 83,000 tested, about 20% had one in any assay.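 Growth was measured after 48 h exposure to one concentration of compound in 96-well plates. Values under 10 count as active.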 Unmarked numbers belong to inactive results. The source made the active and inactive calls.

These compounds were tested on SK-MEL-5 melanoma (assay: NCI-60 one-dose screen, 48 h (100 = growth as untreated, 0 = no growth, -100 = all killed)). Settings: 10 µM.
Protocol: Growth inhibition of the SK-MEL-5 human tumor cell line is measured as a screen for anti-cancer activity. Cells are grown in 96 well plates and exposed to the test compound for 48 hours. Compounds are tested at a single concentration, which is 10^-5 M for most compounds. The reported endpoint is percent growth (GI% or GIPRCNT), where numbers from 0 - 100% represent growth inhibition, and numbers from -100% - 0 represent cell death. For example, a value of 40 represents 60% growth inhibition. A value of 0 means no net growth occurred over the course of the experiment. A value of -40 indicates 40% of cells at the beginning of the experiment died by the end of the experiment. A value of -100 means all cells are dead at the end of the experiment.
NCI-60 Human Tumor Cell Lines Screen was performed using the standard one-dose NCI protocol, which is described in more detail at https://dtp.cancer.gov/discovery_development/nci-60/default.htm.
Compounds with GIPRCNT values below 10 were considered active. Activity score was based on GIPRCNT using the following formula: […]
Score is 0 for GIPRCNT values of 100 or above, 50 for GIPRCNT values of 0, and 100 for GIPRCNT values of -100.
Work on `CN(C)C(=O)c1ccc(SC(=S)NCc2ccccc2)cc1` yielded a growth of 102%.

Same assay, conditions: 10 µM unless noted
Work on `CC(C)(C)CC(C)(C)c1ccc(OCCSC(=N)N)cc1` yielded a growth of 27.9%.
For `COc1ccc2nc3cc(Cl)ccc3c(NCCNc3c4ccc(Cl)cc4nc4ccc(OC)cc34)c2c1`, the growth was -96.5% (active).
Work on `O=C(Nc1ccc(F)cc1)ON=C1CCCCC1` yielded a growth of 99.6% [100 µM].
With `CN(C)C(=O)SC1=C(c2c(Cl)cccc2Cl)C(=O)c2ccccc21` the growth was 40.1%.
`CC(=O)Nc1cccc2cc(O)ccc12` was tested, and the growth was 113% and 117% and 106%.
In the case of `O=C1c2ccccc2C(=O)c2sc(Nc3cccc(Cl)c3)nc21`, the growth is reported as -82.6% (active).
With `O=C(/C=C\c1cc(Br)ccc1O)/C=C/c1cc(Br)ccc1O` the growth was -87.5% (active).
With `CCCCCC(CCCCC)C(=O)O` the growth was 117%.
For `CCN(CC)CCOc1ccc(-c2nc3cc(Cl)ccc3s2)cc1`, the growth was -38.5% (active).
With `CCOc1ccc(-c2nc3ccc(-c4nc5ccc(N6CCN(C)CC6)cc5[nH]4)cc3[nH]2)cc1` the growth was -96.7% (active).
`COc1ccccc1OC(=O)Oc1ccccc1OC` showed a growth of 100%.
`CCCCCCCCCCCCCCCCOP(=O)([O-])OCC[N+](C)(C)C` gave a growth of 59.1%.
`CCC1OC(OC)C=CC1=O` (stereo not given) showed a growth of 103%.
With `C[N+](C)=c1ccc2nc3c(cc(NCCCNc4cc5oc6cc(=[N+](C)C)ccc-6nc5c5ccccc45)c4ccccc43)oc-2c1` the growth was -96.3% (active).
With `O=C1C2=C(Nc3cc([N+](=O)[O-])ccc3N2)OC1c1c2ccccc2cc2ccccc12` (stereo not given) the growth was 56.7%.
For `Cc1ccc2c(ccc3c[n+]4c5ccccc5ccc4n32)c1`, the growth was -81% (active).
`CC(C)(C)c1ccc(O)c(C2CCCCC2)c1` showed a growth of 96.3%.
With `CCOC(=O)/C=C/c1ccc([N+](=O)[O-])o1` the growth was 69.1%.
For `Oc1c(Cl)c2ccccc2c2ccccc12`, the growth was 101%.
`S=C(NCCNC(=S)[S][Sn]([c]1ccccc1)([c]1ccccc1)[c]1ccccc1)[S][Sn]([c]1ccccc1)([c]1ccccc1)[c]1ccccc1` was tested, and the growth was -100% (active).
`N#CSCc1c(Cl)cccc1Cl` gave a growth of 87.5%.
Work on `CN(C)c1ccc(/C=N/N=C(\C#N)[S][Sn]([Cl])([c]2ccccc2)[c]2ccccc2)cc1` yielded a growth of 37%.
With `N#Cc1ccc([N+](=O)[O-])o1` the growth was 96.8%.
For `CC(C)c1ccc2nc3ccc(C(=O)NCCN4CCN(c5ccccc5)CC4)cn3c(=O)c2c1`, the growth was -25.3% (active).
`NC(N)=N/N=C/c1ccc([N+](=O)[O-])o1` gave a growth of 90.4%.
`Oc1ccc(/C=N/NC(=S)Nc2ccccc2)nc1` was tested, and the growth was -45.3% (active).
`N[C@H](C(=O)O)[C@@H]1CC(Cl)=NO1` was tested, and the growth was 11.4% [20 µM].
With `CNC(=O)N/N=C/c1ccc([N+](=O)[O-])o1` the growth was 98.6%.
`O=C(Nc1ccccc1)Oc1c(Cl)c(Cl)c(Cl)c(Cl)c1Cl` was tested, and the growth was 101% and 96.1%.
In the case of `CN1c2ccccc2C(C)(C)C12C=Cc1cc(O)ccc1O2` (stereo not given), the growth is reported as 43.2%.
In the case of `CN(C)c1ccc(N=Nc2cccc3ccccc23)cc1`, the growth is reported as 93.9%.
`N#CSCC(=O)c1ccc(Cl)cc1` gave a growth of 35.3%.
Work on `CN(Cc1cnc2nc(N)nc(N)c2n1)c1ccc(C(=O)NC(CCC(=O)O)C(=O)O)cc1` (stereo not given) yielded a growth of 23.3%.
With `CCC(CC)COC(=O)c1ccc(O)c(O)c1` the growth was 83.3%.
Work on `O=Nc1ccccc1N=O` yielded a growth of 87.2%.
Compound `Nc1ccc(SSc2ccc(N)cc2)cc1` has a growth of 89.6%.
`O=C(/C=C/C=C/c1ccccc1)c1ccco1` gave a growth of 91.1%.
For `CC1=CC(O)C2CC1C2(C)C` (stereo not given), the growth was 103% and 104%.

Same assay, conditions: 100 µM
With `CN(C)C(=O)c1ccc(SC(=S)NCc2ccccc2)cc1` the growth was -53.1% (active).
